A short description of assay [1]: reduced viability of SK-BR-3 breast cancer cells – cell-based, 24 h, human, pilot screen (AID 572;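 active = viability at or below 10% of carrier control in both of two separate runs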;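 also: compound exposure lasted between 18 and 24 h rather than exactly 24 h; 100% = carrier-treated control wells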). Conditions: SK-BR-3 viability, CellTiter-Glo luminescence, at 10 µM, stronger effect = lower value. Background: Cellular ATP, detected with luciferase, serves as a proxy for viable cell number.
A short description of assay [2]: HUVEC growth inhibition – cell-based, human, primary screen (AID 575;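 active = viability at or below 30% in both replicate assays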;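 also: 100% = median of untreated cell wells with 0.1% DMSO on each plate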). Conditions: HUVEC proliferation, CellTiter-Glo luminescence, 72 h; at 10 µM; stronger effect = lower value.
A short description of assay [3]: H69AR cell proliferation blockers – human, duplicate replicates, primary screen (AID 580;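 active = viability at or under a set limit in both replicates, limit being median viability minus 3 SD, cut at about 48% in these data, passing the limit was not always enough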;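 also: 100% = mean luminescence of untreated wells and 0% = no signal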). Conditions: H69AR lung tumor cells viability, ATP luminescence, 72 h; at 10 µM; stronger effect = lower value.
Assay [4] can be described thus: MRP1 drug-resistance reversers in H69AR cells – cell-based, doxorubicin co-treatment, pilot screen (AID 601). Particulars: CellTiter-Glo, 72 h, at 10 µM; for differential viability (reversal): stronger effect = higher value.
Assay [5] can be described thus: Her2 expression decrease, cell viability multiplex – SKBR3 breast tumor cells, AlphaScreen, ATP viability, primary screen (AID 461;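 active = Her2 level under about 52% in both replicate screens, with viability over 70% of control, limit read from the data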;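 as to Her2 level: lower value means less Her2 protein in the cells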;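 as to viability: percent of carrier control wells set as 100% viability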). Conditions: SKBR3 Her2 protein level, 18-24 h, measured here: SKBR3 viability, ATP luminescence, at 10 µM.
Assay [6] has as its target Receptor tyrosine-protein kinase erbB-2 (Homo sapiens) (UniProt P04626). Described as above. Particulars: 18-24 h, at 10 µM, stronger effect = lower value.
The nature of assay [7]: yeast transport mutant growth inhibition pilot in 384-well plates, post-Golgi transport modulator project (AID 636; in the data active = inhibition above about 31%). Particulars: absorbance 615 nm, about 18 h, stronger effect = higher value.
Assay [8] is described as follows: growth suppression of yeast trafficking mutant, preliminary HTS, modulators of trafficking downstream of Golgi apparatus project, 1536-format plate, OD 615 nm (AID 637; in the data active = inhibition above about 30%). Particulars: yeast transport mutant growth, absorbance 615 nm, 18 h; stronger effect = higher value.
Setting [9] is: H69AR cells + 2 uM doxorubicin, measured here: viability with 2 uM doxorubicin, stronger effect = lower value.
Setting [10] is: H69AR cells, compound alone cytotoxicity.

Calls of active or inactive are those of the source.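 The calls were made as follows, unless noted: active = viability loss from added drug above about 55%, and viability with drug at most 40%, in both replicates (limit read from the data, passing the limit was not always enough); inconclusive = both conditions met in only one replicate; inactive = neither replicate meets both conditions.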

Receptor tyrosine-protein kinase erbB-2 (Homo sapiens), sequence (P04626 whole entry, looked up): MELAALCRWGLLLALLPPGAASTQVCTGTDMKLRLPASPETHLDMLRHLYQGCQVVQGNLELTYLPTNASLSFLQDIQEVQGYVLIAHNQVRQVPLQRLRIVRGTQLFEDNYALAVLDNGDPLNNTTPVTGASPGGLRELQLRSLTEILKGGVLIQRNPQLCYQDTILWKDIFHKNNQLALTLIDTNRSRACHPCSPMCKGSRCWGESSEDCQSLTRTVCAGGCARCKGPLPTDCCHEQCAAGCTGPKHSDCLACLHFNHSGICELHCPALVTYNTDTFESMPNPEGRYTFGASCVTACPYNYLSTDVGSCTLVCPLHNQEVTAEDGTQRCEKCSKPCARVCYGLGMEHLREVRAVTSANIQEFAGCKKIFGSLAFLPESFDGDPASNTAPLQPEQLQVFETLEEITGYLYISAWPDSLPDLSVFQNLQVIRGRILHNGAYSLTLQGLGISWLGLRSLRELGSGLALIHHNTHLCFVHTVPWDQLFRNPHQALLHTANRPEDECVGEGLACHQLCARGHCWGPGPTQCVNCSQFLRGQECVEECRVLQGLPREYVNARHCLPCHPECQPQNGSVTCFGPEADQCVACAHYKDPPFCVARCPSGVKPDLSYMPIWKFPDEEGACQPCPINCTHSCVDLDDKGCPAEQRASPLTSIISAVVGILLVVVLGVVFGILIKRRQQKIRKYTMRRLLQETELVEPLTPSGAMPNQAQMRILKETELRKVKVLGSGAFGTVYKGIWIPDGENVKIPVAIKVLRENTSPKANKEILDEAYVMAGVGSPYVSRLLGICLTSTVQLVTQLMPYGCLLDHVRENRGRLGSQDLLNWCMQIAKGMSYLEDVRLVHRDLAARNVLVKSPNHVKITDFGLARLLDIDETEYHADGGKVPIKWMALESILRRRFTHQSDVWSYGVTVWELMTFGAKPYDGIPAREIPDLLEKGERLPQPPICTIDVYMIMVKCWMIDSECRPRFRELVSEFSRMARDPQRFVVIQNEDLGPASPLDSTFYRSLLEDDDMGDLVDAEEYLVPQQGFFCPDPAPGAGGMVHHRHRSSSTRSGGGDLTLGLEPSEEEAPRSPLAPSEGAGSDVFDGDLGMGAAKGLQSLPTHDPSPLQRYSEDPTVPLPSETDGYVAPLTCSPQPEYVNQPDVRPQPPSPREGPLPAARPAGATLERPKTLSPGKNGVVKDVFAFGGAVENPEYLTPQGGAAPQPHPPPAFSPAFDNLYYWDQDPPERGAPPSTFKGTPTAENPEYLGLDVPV

`CNCCCC1c2ccccc2C=Cc2ccccc21`: the viability (commonly a read-out of living cells in per cent, often relative to untreated cells) in assay [1] is 82% (inactive); in assay [2] it was 69.5% (inactive); in assay [3] it was 92% (inactive); in assay [4] (setting [9]), 76.7%; in assay [4] (setting [10]) it was 92%. In assay [4] (H69AR cells + 2 uM doxorubicin), the differential viability (reversal) was 15.2% (inactive).
As for `Cc1cc(C)c2c(=O)[nH]c(=O)n(Cc3ccccc3)c2n1`, the viability in assay [5] is 64%; in assay [2] it was 81.7% (inactive); in assay [3], 95.7% (inactive); in assay [4] (setting [9]) it was 84.8%; in assay [4] (setting [10]), 95.7%. The Her2 level in assay [6] was 75.5% (inactive). Besides, the differential viability (reversal) in assay [4] (H69AR cells + 2 uM doxorubicin) was 10.9% (inactive). The values for the inhibition in assay [7] and in assay [8] were -5.26% (inactive) and 6.55% (inactive), respectively.
With `CCOC(=O)c1cc(-c2ccc3c(c2)OCO3)nc2onc(C)c12`, the viability in assay [5] was 110%; in assay [1], 110% (inactive); in assay [3], 67.2% (inactive); in assay [4] (setting [9]), 70.9%; in assay [4] (setting [10]), 67.2%. For the same compound, the Her2 level in assay [6] is 89.5% (inactive). For the same compound, the differential viability (reversal) in assay [4] (H69AR cells + 2 uM doxorubicin) is -3.71% (inactive). The inhibition (usually the change of the read-out against control, counted positive when it falls) was -4.93% (inactive) in assay [7] and 2.9% (inactive) in assay [8].
For the compound `CC(=Nc1cccc(O)c1)c1sc2ccccc2c1O`, the viability in assay [5] is 103%; in assay [1] it was 103% (inactive); in assay [4] (setting [9]) it was 92.5%; in assay [4] (setting [10]) it was 54.5%. The Her2 level in assay [6] is 71.5% (inactive). For the same compound, the differential viability (reversal) in assay [4] (H69AR cells + 2 uM doxorubicin) was -38.1% (inactive). Besides, the inhibition in assay [7] is -5.79% (inactive); in assay [8] it was -3.33% (inactive).
Take `CC(C)N=c1cc2n(-c3ccc(Cl)cc3)c3ccccc3nc-2cc1Nc1ccc(Cl)cc1`: the viability was 102% (inactive) in assay [1]; 9.11% (active) in assay [2]; 64.4% (inactive) in assay [3]; 71% in assay [4] (setting [9]); 64.4% in assay [4] (setting [10]). Besides, in assay [4] (H69AR cells + 2 uM doxorubicin), the differential viability (reversal) was -6.59% (inactive).
As for `NC(=O)c1cc(-c2ccccc2)nc(N2CCOCC2)n1`, the viability is 102% in assay [5]; 102% (inactive) in assay [1]; 84.4% (inactive) in assay [3]; 72.3% in assay [4] (setting [9]); 84.4% in assay [4] (setting [10]). In addition, the Her2 level in assay [6] was 69.5% (inactive). In addition, in assay [4] (H69AR cells + 2 uM doxorubicin), the differential viability (reversal) was 12.1% (inactive). The figures for the inhibition in assay [7] and in assay [8] were -2.97% (inactive) and -6.35% (inactive), respectively.
As for `O=C(CCCCCn1c(=S)[nH]c2cc3c(cc2c1=O)OCO3)N1CCN(Cc2ccccc2)CC1`, the viability in assay [5] is 83%; in assay [1] it was 83% (inactive); in assay [4] (setting [9]) it was 55.3%; in assay [4] (setting [10]) it was 62.7%. Besides, the Her2 level in assay [6] was 77.5% (inactive). The differential viability (reversal) in assay [4] (H69AR cells + 2 uM doxorubicin) is 7.46% (inactive). The figures for the inhibition in assay [7] and in assay [8] were -4.73% (inactive) and -0.66% (inactive), respectively.
As to `CCOC(=O)c1ccccc1NC(=O)c1c(O)c2ccccc2n(CC)c1=O`, the viability in assay [5] was 89%; in assay [1], 89% (inactive); in assay [3], 71.3% (inactive); in assay [4] (setting [9]), 82.3%; in assay [4] (setting [10]) it was 71.3%. In assay [6], the Her2 level is 90% (inactive). Moreover, the differential viability (reversal) in assay [4] (H69AR cells + 2 uM doxorubicin) was -11.1% (inactive). Also, the inhibition in assay [7] is -6.85% (inactive); in assay [8], 0.16% (inactive).
Regarding `Cn1c(Cl)cnc1C1CC(=O)c2cc(Cl)ccc2O1` (stereo unspecified), the viability in assay [1] is 112% (inactive); in assay [2], 15.5% (active); in assay [3] it was 2.09% (active); in assay [4] (setting [9]), 2.04%; in assay [4] (setting [10]), 2.09%. For the same compound, in assay [4] (H69AR cells + 2 uM doxorubicin), the differential viability (reversal) is 0.045% (inactive). The inhibition was -4.46% (inactive) in assay [7] and 3.64% (inactive) in assay [8].
With `C=CCNc1nnc(SC2CC(=O)N(c3ccc(OC)cc3)C2=O)s1` (stereo unspecified), the viability in assay [1] is 107% (inactive); in assay [2], 108% (inactive); in assay [3], 103% (inactive); in assay [4] (setting [9]), 111%; in assay [4] (setting [10]), 103%. Also, in assay [4] (H69AR cells + 2 uM doxorubicin), the differential viability (reversal) was -8.79% (inactive). The inhibition in assay [7] is -1.92% (inactive); in assay [8], 0.73% (inactive).
As to `CCC(CC)n1[nH]c(=O)c2c(C)cc(C)nc21`, the viability is 81% (inactive) in assay [1]; 103% (inactive) in assay [2]; 105% (inactive) in assay [3]; 90.5% in assay [4] (setting [9]); 105% in assay [4] (setting [10]). Besides, in assay [4] (H69AR cells + 2 uM doxorubicin), the differential viability (reversal) was 14.5% (inactive). For the same compound, the inhibition is -5.14% (inactive) in assay [7] and -6% (inactive) in assay [8].
Regarding `CCOc1cc(NC(=O)c2ccco2)c(OCC)cc1NC(=O)CCc1ccc(OC)cc1`, the viability in assay [5] was 89%; in assay [1] it was 89% (inactive); in assay [3], 78.7% (inactive); in assay [4] (setting [9]), 88.6%; in assay [4] (setting [10]) it was 78.7%. In addition, the Her2 level in assay [6] was 88% (inactive). Also, in assay [4] (H69AR cells + 2 uM doxorubicin), the differential viability (reversal) is -9.95% (inactive). The inhibition is 2% (inactive) in assay [7] and 1.31% (inactive) in assay [8].
For `CCN(CCCCOC(=O)c1ccc(OC)c(OC)c1)C(C)Cc1ccc(OC)cc1` (stereo unspecified), the viability in assay [1] is 88% (inactive); in assay [2] it was 64.4% (inactive); in assay [3], 78.9% (inactive); in assay [4] (setting [9]), 72.8%; in assay [4] (setting [10]), 78.9%. Besides, in assay [4] (H69AR cells + 2 uM doxorubicin), the differential viability (reversal) is 6.16% (inactive).
In the case of `CCOC(=O)C1CCN(c2cc(C)nc3cc(-c4cccc(F)c4)nn23)CC1`, the viability in assay [1] is 86% (inactive); in assay [2] it was 105% (inactive); in assay [3], 90.4% (inactive); in assay [4] (setting [9]), 82.4%; in assay [4] (setting [10]), 90.4%. For the same compound, the differential viability (reversal) in assay [4] (H69AR cells + 2 uM doxorubicin) is 7.95% (inactive). For the same compound, the inhibition is -3.78% (inactive) in assay [7] and -6.91% (inactive) in assay [8].

The values above are taken from PubChem BioAssay.
